Results filed as inconclusive are left out. The source made the active and inactive calls.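 How the source made its calls, unless noted: active means differentiation response of at least 50%, scaled between solvent and reference control, from cells with both markers; inactive means the rest.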
Legend:
[1] = yeast TOR pathway RPL19A-GFP modulators, primary screen, cell-based, S. cerevisiae, multiplex flow cytometry (AID 1862; in the data active means percent of DMSO control GFP below about 86%;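 further: lower values mimic rapamycin by blocking the RPL19A rise seen in DMSO cells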); details: S. cerevisiae RPL19A-GFP strain, flow cytometry fluorescence, 3 h; at 10 µM; stronger effect = lower value
[2] = modulators of MEP2-GFP levels in yeast, primary screen, S. cerevisiae, multiplex flow cytometry (AID 1867;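 active means GFP response, as percent of the DMSO control, above the screen-wide mean plus 3 SD, about 139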;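 further: median GFP channel fluorescence of barcode-gated MEP2-GFP cells measured by flow cytometry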); details: S. cerevisiae MEP2-GFP strain, 3 h, at 10 µM, stronger effect = higher value, 100% means same as DMSO wells
[3] = modulators of CIT2-GFP expression in yeast, primary screen, S. cerevisiae, GFP fusion, multiplex flow cytometry (AID 1870;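 active means percent response above a set limit, the screen-wide mean plus 3 SD, cut at about 130% in these data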;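 further: barcoded CIT2-GFP strain pooled with four other GFP strains with rapamycin as positive control; median GFP fluorescence per well over plate mean of DMSO wells so 100% = DMSO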); details: 3 h, at 10 µM, stronger effect = higher value
[4] = modulators of LAP4-GFP expression in yeast, primary screen, S. cerevisiae, multiplex flow cytometry (AID 1873;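 active means GFP signal, as percent of the solvent control, above the screen mean plus 3 SD, about 149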); details: 3 h, at 10 µM, stronger effect = higher value
[5] = modulators of AGP1-GFP expression in yeast TOR pathway, primary screen, cell-based, multiplex flow cytometry, S. cerevisiae (AID 1887;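 active means GFP signal above the screen-wide mean plus 3 SD, that is over about 124.5% of the solvent control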;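 further: AGP1-GFP fusion strain of S. cerevisiae within a five-strain barcoded multiplex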); details: 3 h, at 10 µM, stronger effect = higher value
[6] = inhibitors of CD8+ T cell-vesicle binding, pilot screen, LFA-1/ICAM-1 modulator project, MLPCN validation set, flow cytometry (AID 2523;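 active means response below a set limit, under 55% cells CD8-positive and vesicle-bound, and CD8 cells' 90th-percentile brightness under 279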;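 on vesicle binding response: mean PE anti-B7-1 fluorescence of CD8+ cells relative to row control; 100% = QL9-loaded vesicles with DMSO vehicle in the same plate row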); details: 2C mouse CD8+ T cells, at 7 µM, stronger effect = lower value; double positive events: measured here: CD8+/vesicle+ event percentage
[7] = target: Integrin beta-1 (Homo sapiens) + Integrin alpha-4 (Homo sapiens) (UniProt P13612+P05556); test: inhibition of HUTS-21 binding to VLA-4, pilot screen, VLA-4 allosteric modulator project, U937 cells, HUTS-21 mAb, flow cytometry, validation set (AID 2674;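 active means inhibition above 50%, about 3 SD of the validation set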;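 further: antibody binding induced by the VLA-4 ligand LDV present at three times its Kd; 0% = LDV ligand with antibody and no compound and 100% = antibody without LDV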); details: HUTS-21 LIBS mAb binding, at 6.7 µM, stronger effect = higher value, binding induced by LDV ligand
[8] = superoxide lowering in aged yeast cells, pilot screen, validation compound set (AID 2706;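 active means superoxide response below 65% of plate, a cut near 3 SD across the whole screen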;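 further: yeast exposed to compound for one week at 30 degrees C before staining; 100% = mean of all compound wells on the same plate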); details: S. cerevisiae aging, superoxide DHE fluorescence; at 10 µM; stronger effect = lower value
[9] = target: Beta-adrenergic receptor kinase 1 (Homo sapiens) (UniProt P25098); test: GRK2 binders displacing RNA aptamer, biochemical, validation, human GRK2, bead flow cytometry (AID 488806;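 active means aptamer binding inhibition above 30%, about 3 SD of noise from non-fluorescent compounds; inactive means inhibition at or below 30%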); details: bead-bound GRK2, FAM-aptamer displacement, at 10 µM, stronger effect = higher value
[10] = target: Beta-2 adrenergic receptor (Homo sapiens) (UniProt P07550); test: beta2AR agonists driving receptor internalization, pilot screen, cell-based, FAP fluorogen, flow cytometry, validation set (AID 504459;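 active means percent response above 42, roughly 3 SD of non-fluorescent test compounds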;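 further: agonist-driven loss of surface beta2AR via internalization measured by FAP dye flow cytometry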); details: Am2.2-beta2AR cells, FAP surface receptor flow cytometry; at 10 µM; stronger effect = higher value
[11] = target: AP-2 complex subunit beta (Homo sapiens) (UniProt P63010); test: inhibitors of arrestin peptide binding to AP2, pilot screen, biochemical, validation set, GST-AP2 beads, flow cytometry (AID 504541;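 active means inhibition above 54%, about 3 SD of non-fluorescent compounds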;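 further: AP2 carries R879A mutation and is captured from E. coli lysate; bead-bound FITC arrestin peptide fluorescence measuring arrestin peptide binding to AP2; 0% = DMSO wells and 100% = excess unlabeled arrestin peptide control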); details: FITC arrestin peptide, at 10 µM, stronger effect = higher value, AP2 beta2 appendage fragment, R879A mutant
[12] = yeast V-ATPase proton transport modulators, S. cerevisiae, pHLuorin, HTS validation (AID 504600; in the data active means response above about 15%;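 further: plate controls were DMSO for no effect and reference compound for full effect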); details: S. cerevisiae pHLuorin cytosolic pH, at 10 µM, stronger effect = higher value
[13] = tested on: anti-desmoglein-3 scFv antibody binding to human DSG3; test: inhibitors of anti-DSG3 scFv binding to DSG3, pilot screen, biochemical, validation compound set, bead-based, flow cytometry (AID 588368;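 active means binding below the plate cutoff, the plate median minus 3 SD, with a reading above zero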;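 further: signal is the median channel fluorescence of bead-bound GFP antibody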); details: Protein G beads, DSG3-Fc, scFv-GFP binding, at 10 µM, stronger effect = lower value
[14] = inhibitors of fungal efflux pumps CDR1, CDR2, MDR1, pilot screen, validation compound set, multiplex, phenotypic (AID 588506;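 active means efflux inhibition above 0.42, the validation set average plus 4 SD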;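 further: Nile Red retained in cells so higher fluorescence means more efflux inhibition; 0 = negative control wells and 1 = enniatin B 25 µM full block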); details: S. cerevisiae pump-expressing triplex, Nile Red efflux flow cytometry; at 10 µM; stronger effect = higher value; the pumps come from Candida albicans
[15] = target: ATP-binding cassette sub-family B member 6 (Homo sapiens) (UniProt Q9NP58); test: ABCB6 transporter inhibitors, pilot screen, K562-ABCB6 cells, flow cytometry, validation set (AID 588550;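 active means inhibition above the screen-wide mean plus 3 SD, about 51%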;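 further: 0% = DMSO wells and 100% = benzethonium chloride 70 µM positive control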); details: K562-ABCB6 porphyrin accumulation, 1 h, at 10 µM, stronger effect = higher value
[16] = promoters of myeloid differentiation in arrested cells, primary screen, cell-based, GFP/MAC1 double positive, flow cytometry, validation set (AID 588685); details: ER-HoxA9 marrow cells, stronger effect = higher value, normalized: vehicle 0, fulvestrant 100;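 further: compound exposure lasts four days before antibody staining and flow analysis; 0% = DMSO wells and 100% = 5 µM fulvestrant positive control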

Beta-adrenergic receptor kinase 1 (Homo sapiens), sequence (P25098 whole entry, looked up): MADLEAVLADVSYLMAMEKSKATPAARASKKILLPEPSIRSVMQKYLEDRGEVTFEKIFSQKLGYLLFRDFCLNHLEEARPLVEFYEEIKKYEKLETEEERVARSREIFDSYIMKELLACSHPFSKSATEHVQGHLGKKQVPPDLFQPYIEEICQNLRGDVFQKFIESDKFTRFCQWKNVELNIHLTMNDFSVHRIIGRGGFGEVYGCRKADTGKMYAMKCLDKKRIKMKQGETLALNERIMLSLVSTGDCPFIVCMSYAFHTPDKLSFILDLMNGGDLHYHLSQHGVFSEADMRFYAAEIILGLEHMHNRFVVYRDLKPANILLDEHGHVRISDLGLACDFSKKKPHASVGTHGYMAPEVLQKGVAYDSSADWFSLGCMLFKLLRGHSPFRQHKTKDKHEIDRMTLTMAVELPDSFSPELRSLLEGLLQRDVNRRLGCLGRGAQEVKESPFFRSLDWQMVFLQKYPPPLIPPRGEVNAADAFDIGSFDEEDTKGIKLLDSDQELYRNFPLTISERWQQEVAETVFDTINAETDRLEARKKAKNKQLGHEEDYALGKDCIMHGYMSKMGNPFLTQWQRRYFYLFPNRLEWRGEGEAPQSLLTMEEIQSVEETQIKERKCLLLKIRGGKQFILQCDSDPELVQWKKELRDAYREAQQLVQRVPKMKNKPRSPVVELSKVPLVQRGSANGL
AP-2 complex subunit beta (Homo sapiens), sequence (P63010 whole entry, looked up, the tested form may be a part, one chain of several): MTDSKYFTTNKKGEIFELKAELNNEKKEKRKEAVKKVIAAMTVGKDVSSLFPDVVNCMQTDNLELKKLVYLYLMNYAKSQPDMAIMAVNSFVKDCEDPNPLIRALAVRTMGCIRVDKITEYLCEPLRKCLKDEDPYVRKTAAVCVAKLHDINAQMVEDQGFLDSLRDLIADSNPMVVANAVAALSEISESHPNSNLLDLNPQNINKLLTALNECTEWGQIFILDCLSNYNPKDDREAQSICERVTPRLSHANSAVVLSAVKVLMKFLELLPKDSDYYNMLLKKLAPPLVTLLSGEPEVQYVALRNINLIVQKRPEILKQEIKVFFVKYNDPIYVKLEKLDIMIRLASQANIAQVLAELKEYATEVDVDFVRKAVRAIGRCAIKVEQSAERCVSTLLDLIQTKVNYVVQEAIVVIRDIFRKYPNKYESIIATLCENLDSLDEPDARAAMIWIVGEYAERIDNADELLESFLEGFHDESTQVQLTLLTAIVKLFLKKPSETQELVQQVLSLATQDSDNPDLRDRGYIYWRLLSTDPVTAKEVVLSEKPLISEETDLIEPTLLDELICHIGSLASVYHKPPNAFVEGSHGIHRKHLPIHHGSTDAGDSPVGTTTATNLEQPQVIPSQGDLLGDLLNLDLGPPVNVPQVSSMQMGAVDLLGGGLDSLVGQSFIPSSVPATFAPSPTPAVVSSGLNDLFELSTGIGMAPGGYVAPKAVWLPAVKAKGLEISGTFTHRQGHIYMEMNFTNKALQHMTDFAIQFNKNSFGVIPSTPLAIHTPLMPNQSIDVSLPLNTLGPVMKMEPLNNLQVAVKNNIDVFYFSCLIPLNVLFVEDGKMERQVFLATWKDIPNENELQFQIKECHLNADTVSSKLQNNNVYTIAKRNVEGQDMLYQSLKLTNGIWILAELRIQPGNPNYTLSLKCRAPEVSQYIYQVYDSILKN
ATP-binding cassette sub-family B member 6 (Homo sapiens), sequence (Q9NP58 whole entry, looked up): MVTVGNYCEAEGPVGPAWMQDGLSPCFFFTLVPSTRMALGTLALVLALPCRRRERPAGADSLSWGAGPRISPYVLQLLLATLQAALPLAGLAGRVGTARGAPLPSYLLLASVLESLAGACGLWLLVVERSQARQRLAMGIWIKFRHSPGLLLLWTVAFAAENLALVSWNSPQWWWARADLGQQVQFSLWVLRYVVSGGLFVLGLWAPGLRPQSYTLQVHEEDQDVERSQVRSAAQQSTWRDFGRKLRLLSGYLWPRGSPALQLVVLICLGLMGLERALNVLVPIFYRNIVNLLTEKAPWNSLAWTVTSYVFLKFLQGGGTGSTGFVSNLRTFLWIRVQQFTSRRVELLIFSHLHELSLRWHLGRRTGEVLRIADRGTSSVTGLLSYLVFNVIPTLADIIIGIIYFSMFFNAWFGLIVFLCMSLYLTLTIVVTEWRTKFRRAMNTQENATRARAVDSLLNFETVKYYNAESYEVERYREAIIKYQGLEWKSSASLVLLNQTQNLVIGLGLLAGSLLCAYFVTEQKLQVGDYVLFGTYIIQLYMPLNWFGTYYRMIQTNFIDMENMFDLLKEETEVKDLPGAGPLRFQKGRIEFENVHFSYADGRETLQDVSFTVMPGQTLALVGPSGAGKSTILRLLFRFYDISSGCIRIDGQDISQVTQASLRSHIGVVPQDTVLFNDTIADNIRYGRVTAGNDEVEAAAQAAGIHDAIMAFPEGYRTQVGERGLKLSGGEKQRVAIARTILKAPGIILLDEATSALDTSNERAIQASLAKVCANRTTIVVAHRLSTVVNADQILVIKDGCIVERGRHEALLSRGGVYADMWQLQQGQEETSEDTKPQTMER
Beta-2 adrenergic receptor (Homo sapiens), sequence (P07550 whole entry, looked up): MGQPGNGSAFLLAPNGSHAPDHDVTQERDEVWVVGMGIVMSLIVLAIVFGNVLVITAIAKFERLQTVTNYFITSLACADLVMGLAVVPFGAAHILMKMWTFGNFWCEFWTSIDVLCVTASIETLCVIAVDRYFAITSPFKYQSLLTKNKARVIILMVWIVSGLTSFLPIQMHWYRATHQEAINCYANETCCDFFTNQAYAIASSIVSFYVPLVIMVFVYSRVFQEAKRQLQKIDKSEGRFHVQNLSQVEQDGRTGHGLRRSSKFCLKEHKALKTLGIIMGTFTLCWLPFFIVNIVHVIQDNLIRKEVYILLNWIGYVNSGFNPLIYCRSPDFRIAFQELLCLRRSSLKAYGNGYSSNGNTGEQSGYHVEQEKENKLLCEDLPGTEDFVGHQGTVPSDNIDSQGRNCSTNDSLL
Integrin beta-1 (Homo sapiens) + Integrin alpha-4 (Homo sapiens), sequence (P05556 whole entry, looked up): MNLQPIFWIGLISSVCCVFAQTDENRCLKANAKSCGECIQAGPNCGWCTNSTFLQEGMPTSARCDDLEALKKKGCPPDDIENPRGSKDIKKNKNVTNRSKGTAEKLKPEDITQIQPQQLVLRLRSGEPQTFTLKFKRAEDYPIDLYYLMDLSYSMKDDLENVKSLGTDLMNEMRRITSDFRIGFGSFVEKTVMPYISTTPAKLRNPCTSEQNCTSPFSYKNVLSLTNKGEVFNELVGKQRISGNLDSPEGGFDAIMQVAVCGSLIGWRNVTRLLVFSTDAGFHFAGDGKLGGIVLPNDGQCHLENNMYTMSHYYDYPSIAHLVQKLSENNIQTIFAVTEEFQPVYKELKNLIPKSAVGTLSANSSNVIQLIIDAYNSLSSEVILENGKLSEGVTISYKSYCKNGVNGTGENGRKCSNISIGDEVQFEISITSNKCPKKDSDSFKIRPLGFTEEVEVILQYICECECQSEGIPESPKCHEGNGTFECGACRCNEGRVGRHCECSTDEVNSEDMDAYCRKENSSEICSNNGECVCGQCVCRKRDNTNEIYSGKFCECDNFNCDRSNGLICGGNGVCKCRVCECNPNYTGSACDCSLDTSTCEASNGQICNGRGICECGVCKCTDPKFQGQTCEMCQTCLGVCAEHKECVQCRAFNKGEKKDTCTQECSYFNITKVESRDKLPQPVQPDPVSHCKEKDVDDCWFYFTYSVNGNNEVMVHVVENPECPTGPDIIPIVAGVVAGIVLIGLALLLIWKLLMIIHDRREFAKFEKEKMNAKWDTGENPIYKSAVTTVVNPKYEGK
Integrin beta-1 (Homo sapiens) + Integrin alpha-4 (Homo sapiens), sequence (P13612 whole entry, looked up): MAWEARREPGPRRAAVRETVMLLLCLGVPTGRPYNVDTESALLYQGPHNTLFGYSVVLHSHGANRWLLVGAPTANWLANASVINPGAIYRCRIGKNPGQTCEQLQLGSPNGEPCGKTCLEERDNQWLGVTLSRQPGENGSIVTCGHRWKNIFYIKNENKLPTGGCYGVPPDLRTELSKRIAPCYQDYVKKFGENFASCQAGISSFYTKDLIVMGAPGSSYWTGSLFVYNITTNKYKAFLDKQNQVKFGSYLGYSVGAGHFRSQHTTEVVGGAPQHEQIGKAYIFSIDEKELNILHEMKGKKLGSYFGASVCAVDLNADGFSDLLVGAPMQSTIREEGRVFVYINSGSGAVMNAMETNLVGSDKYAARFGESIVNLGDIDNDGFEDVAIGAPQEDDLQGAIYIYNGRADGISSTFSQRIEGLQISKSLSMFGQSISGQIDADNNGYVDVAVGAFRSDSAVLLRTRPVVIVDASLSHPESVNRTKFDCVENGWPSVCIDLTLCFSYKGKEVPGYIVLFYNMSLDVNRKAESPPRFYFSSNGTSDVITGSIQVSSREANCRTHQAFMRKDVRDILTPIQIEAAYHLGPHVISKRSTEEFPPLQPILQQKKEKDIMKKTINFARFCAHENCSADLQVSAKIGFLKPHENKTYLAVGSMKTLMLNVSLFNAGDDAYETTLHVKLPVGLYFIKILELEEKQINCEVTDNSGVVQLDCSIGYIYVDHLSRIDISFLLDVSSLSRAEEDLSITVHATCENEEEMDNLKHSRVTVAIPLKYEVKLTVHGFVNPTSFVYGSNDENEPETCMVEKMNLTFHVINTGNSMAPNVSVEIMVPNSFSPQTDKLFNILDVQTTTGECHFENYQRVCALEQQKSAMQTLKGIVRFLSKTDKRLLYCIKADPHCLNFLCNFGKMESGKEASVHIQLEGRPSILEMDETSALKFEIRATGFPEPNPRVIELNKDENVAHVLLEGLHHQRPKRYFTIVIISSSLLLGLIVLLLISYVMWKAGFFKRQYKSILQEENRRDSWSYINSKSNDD

SMILES	percent of DMSO control GFP [1]	GFP response vs DMSO [2]	percent response of DMSO control [3]	GFP response vs DMSO [4]	GFP response, % of DMSO [5]	double positive events [6]	vesicle binding response [6]	inhibition [7]	superoxide response (% of plate) [8]	aptamer binding inhibition [9]	response [10]	inhibition [11]	response [12]	binding (% of control) [13]	efflux inhibition (fraction of control) [14]	inhibition [15]	differentiation response [16]
Cc1onc(-c2c(Cl)cccc2Cl)c1C(=O)NC1C(=O)N2C1SC(C)(C)C2C(=O)O (stereo not drawn)	99.7% (inactive)	103% (inactive)	100% (inactive)	117% (inactive)	113% (inactive)	59.6%	207% (inactive)	-6.23% (inactive)	83.9% (inactive)	0% (inactive)	-26.4% (inactive)	5.02% (inactive)	-4.49% (inactive)	103% (inactive)	0 (inactive)	3% (inactive)	-12.9% (inactive)
COc1ccc(/C=C2\CC/C(=C\c3ccc(OC)c(OC)c3)C2=O)cc1OC	99.8% (inactive)	103% (inactive)	97.1% (inactive)	97.2% (inactive)	96.6% (inactive)	59.8%	254% (inactive)	-18.9% (inactive)	99% (inactive)	3% (inactive)	17.4% (inactive)	0.71% (inactive)	-0.5% (inactive)	98.8% (inactive)	0.1 (inactive)	2% (inactive)	-5.68% (inactive)
CCCCOc1ccc(C(=O)CCN2CCCCC2)cc1	109% (inactive)	96.6% (inactive)	97.6% (inactive)	126% (inactive)	78.8% (inactive)	58.1%	108% (inactive)	-9.13% (inactive)	83.9% (inactive)	-1% (inactive)	26.6% (inactive)	-10.4% (inactive)	7.43% (inactive)	104% (inactive)	0.11 (inactive)	7% (inactive)	4.2% (inactive)
Cc1c2c(nc3c(C)cccc13)OC(C)C2 (stereo not drawn)	105% (inactive)	100% (inactive)	112% (inactive)	97.3% (inactive)	103% (inactive)	52%	31.8% (active)	-3.57% (inactive)	99.9% (inactive)	-2% (inactive)	-11.5% (inactive)	2.14% (inactive)	3.8% (inactive)	97.6% (inactive)	0.11 (inactive)	3% (inactive)	-9.53% (inactive)
O=C(Cc1cccc2ccccc12)N1CC[C@@]2(O)CCCC[C@H]2C1	92% (inactive)	138% (inactive)	104% (inactive)	85.3% (inactive)	85% (inactive)	62%	252% (inactive)	10.3% (inactive)	110% (inactive)	11% (inactive)	0.11% (inactive)	-11.6% (inactive)	2.02% (inactive)	105% (inactive)	-0.24 (inactive)	10% (inactive)	-2.46% (inactive)
CCC(C)NCCOc1ccccc1C (stereo not drawn)	104% (inactive)	101% (inactive)	105% (inactive)	97% (inactive)	108% (inactive)	61.2%	115% (inactive)	5.61% (inactive)	104% (inactive)	-4% (inactive)	-6.41% (inactive)	29% (inactive)	-2.79% (inactive)	96.8% (inactive)	-0.61 (inactive)	12% (inactive)	-16.3% (inactive)
Cc1ccccc1C(=O)Nc1ccccc1C(=O)NCC(C)C	100% (inactive)	107% (inactive)	104% (inactive)	118% (inactive)	108% (inactive)	63.7%	208% (inactive)	7.4% (inactive)	118% (inactive)	3% (inactive)	-22.2% (inactive)	35.6% (inactive)	-2.23% (inactive)	99.9% (inactive)	0 (inactive)	-1% (inactive)	2.89% (inactive)
CN(C)CCOC(c1ccccc1)c1ccccc1	94.4% (inactive)	123% (inactive)	115% (inactive)	87.5% (inactive)	89.4% (inactive)	43.1%	107% (inactive)	1.61% (inactive)	96.7% (inactive)	-1% (inactive)	-13.1% (inactive)	29.6% (inactive)	-7.12% (inactive)	98% (inactive)	0.52 (active)	2% (inactive)	1.64% (inactive)
CC(=O)CC(c1ccc([N+](=O)[O-])cc1)c1c(O)c2ccccc2oc1=O (stereo not drawn)	107% (inactive)	105% (inactive)	105% (inactive)	118% (inactive)	114% (inactive)	60.4%	115% (inactive)	-5.11% (inactive)	105% (inactive)	-1% (inactive)	-6.11% (inactive)	1.39% (inactive)	1.39% (inactive)	99% (inactive)	0.4 (inactive)	2% (inactive)	-11.9% (inactive)
NC(CO)C(=O)NNCc1ccc(O)c(O)c1O (stereo not drawn)	98.4% (inactive)	98.7% (inactive)	98.6% (inactive)	91.5% (inactive)	96.5% (inactive)	65.1%	130% (inactive)	13.7% (inactive)	92.9% (inactive)	8% (inactive)	8.54% (inactive)	62.4% (active)	-0.21% (inactive)	60.7% (active)	0.66 (active)	5% (inactive)	-8.96% (inactive)
CC(C)CC(NC(=O)c1cccc(Cl)c1)C(=O)O (stereo not drawn)	94.6% (inactive)	102% (inactive)	94.8% (inactive)	129% (inactive)	101% (inactive)	60.5%	207% (inactive)	-7.25% (inactive)	113% (inactive)	0% (inactive)	-14.8% (inactive)	14.1% (inactive)	1.45% (inactive)	98% (inactive)	-0.13 (inactive)	2% (inactive)	-5.6% (inactive)
CCOC(=O)C1CCCN(Cc2nc(Cc3cccc(F)c3)no2)C1 (stereo not drawn)	99.1% (inactive)	92.6% (inactive)	92.4% (inactive)	94.8% (inactive)	87.2% (inactive)	58.5%	172% (inactive)	5.61% (inactive)	90.5% (inactive)	-1% (inactive)	20.7% (inactive)	3.77% (inactive)	-3.88% (inactive)	106% (inactive)	0.1 (inactive)	10% (inactive)	8.59% (inactive)
Cc1ccc2ncnc(NCCCCCC(=O)O)c2c1	105% (inactive)	103% (inactive)	105% (inactive)	106% (inactive)	108% (inactive)	64.6%	130% (inactive)	8.29% (inactive)	114% (inactive)	-1% (inactive)	0.4% (inactive)	13.1% (inactive)	5.01% (inactive)	101% (inactive)	0.135 (inactive)	4% (inactive)	-14.8% (inactive)
CCOc1ccc(C(=O)N2CCCC2C(=O)O)cc1 (stereo not drawn)	97.9% (inactive)	101% (inactive)	100% (inactive)	103% (inactive)	102% (inactive)	62.9%	163% (inactive)	13.4% (inactive)	107% (inactive)	6% (inactive)	-15.7% (inactive)	1.45% (inactive)	6.32% (inactive)	101% (inactive)	-0.04 (inactive)	6% (inactive)	-1.05% (inactive)
COc1ccc(C(=O)NCCC2=CCCCC2)cc1[N+](=O)[O-]	107% (inactive)	104% (inactive)	106% (inactive)	114% (inactive)	106% (inactive)	62.5%	194% (inactive)	12.3% (inactive)	99.5% (inactive)	1% (inactive)	-5.02% (inactive)	15.5% (inactive)	-2.15% (inactive)	97.5% (inactive)	1.08 (active)	5% (inactive)	-3.11% (inactive)
COc1ccccc1N1CCN(CC(O)COc2cccc3ccccc23)CC1 (stereo not drawn)	102% (inactive)	105% (inactive)	98.3% (inactive)	109% (inactive)	118% (inactive)	64.3%	192% (inactive)	8.25% (inactive)	97.5% (inactive)	6% (inactive)	-24.7% (inactive)	-5.11% (inactive)	5.97% (inactive)	107% (inactive)	-0.09 (inactive)	-4% (inactive)	4.86% (inactive)
CC[C@H]1CN2CCc3cc(OC)c(OC)cc3[C@@H]2C[C@@H]1C[C@H]1NCCc2cc(OC)c(OC)cc21	110% (inactive)	103% (inactive)	94.5% (inactive)	106% (inactive)	99.9% (inactive)	60.1%	140% (inactive)	-27.9% (inactive)	86.3% (inactive)	-7% (inactive)	10.4% (inactive)	3.93% (inactive)	-3.02% (inactive)	106% (inactive)	-0.24 (inactive)	-66% (inactive)	14.4% (inactive)
COc1ccc(C2NC(=O)c3ccccc3O2)c(OC)c1OC (stereo not drawn)	105% (inactive)	104% (inactive)	111% (inactive)	101% (inactive)	104% (inactive)	61.2%	200% (inactive)	-7.72% (inactive)	89.7% (inactive)	5% (inactive)	-12.7% (inactive)	-2.37% (inactive)	1.87% (inactive)	95.5% (inactive)	0.11 (inactive)	0% (inactive)	-1.71% (inactive)
C[N+]1(C2CCC3CCCC2C3O)CCCCC1 (stereo not drawn)	108% (inactive)	100% (inactive)	115% (inactive)	82.8% (inactive)	103% (inactive)	64.9%	326% (inactive)	-2.53% (inactive)	94.2% (inactive)	1% (inactive)	-9.71% (inactive)	-10.4% (inactive)	3.03% (inactive)	99.3% (inactive)	-0.1 (inactive)	32% (inactive)	4.15% (inactive)

Reference: PubChem BioAssay
